The values below come from PubChem BioAssay (NCI).

Compounds without any hit were thinned out: in the full panel of roughly 83,000, 20% have a hit.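 The test compound was applied at a single concentration to cells in 96-well plates for 48 hours, and percent growth was recorded.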 Unmarked numbers belong to inactive results. Active and inactive are the calls of the source. The calls were made as follows: active = growth percent below 10; inactive = the rest. *1 amine or outer side, *2 acyl side, *3 side chain or, on linkers, in order; H or OH if unused. Where a SMILES comes first, the peptide text is derived from it. Bridges are numbered along the chain shown (N, C = ends). Roman numbers before positions name the chains, in order. [ ]: non-standard residue; d: D form. The star is where a group is joined. Actinocin(1to9) = Cc1c2oc3c(C)ccc(C(=O)[*:2])c3nc-2c(C(=O)[*:1])c(N)c1=O; X5 = CCC(=O)CC1CC(C)CC(C(=O)[*:2])N1[*:1]; NMeV = CN[CH](C(=O)O)C(C)C; X4 = CCCCCCCCC(C)C(=O)*; Aib = CC(C)(N)C(=O)O; X6 = CC(CN(C)CCO)N*; Sar = CNCC(=O)O

Test systems include SK-MEL-2 melanoma; EKVX NSCLC; SN12C renal; UO-31 renal; TK-10 renal; CAKI-1 renal; A498 renal; CCRF-CEM leukemia; MOLT-4 leukemia; SR leukemia; RPMI-8226 leukemia; OVCAR-8 ovarian; OVCAR-5 ovarian; OVCAR-4 ovarian; SK-OV-3 ovarian; IGROV1 ovarian; OVCAR-3 ovarian; HS 578T breast; NCI/ADR-RES ovarian; ACHN renal.
Assay in all cases: NCI-60 one-dose screen, 48 h (100 = growth as untreated, 0 = no growth, -100 = all killed)
Common to all, as to conditions: 10 µM unless noted

On to `CCN(CC)CCNc1ccc([N+](=O)[O-])c2sc3ccccc3c(=O)c12`, for which the growth was 21.6% with SK-MEL-2 melanoma; 23.1% in the assay on EKVX NSCLC; 28.5% in the assay on SN12C renal; -10% (active) in the assay on UO-31 renal; 63.7% in the assay with TK-10 renal; -0.017% (active) in the assay with CAKI-1 renal. The growth is 43.7% in the assay with A498 renal; 38% in the assay on CCRF-CEM leukemia; 12.1% in the assay on MOLT-4 leukemia; 11.1% with SR leukemia; 22.2% in the assay with RPMI-8226 leukemia; 19.1% with OVCAR-8 ovarian. Besides, the growth in the assay with OVCAR-5 ovarian was 45%; with OVCAR-4 ovarian, 12%; in the assay on SK-OV-3 ovarian, 32.6%; in the assay on IGROV1 ovarian, -10.9% (active); in the assay on OVCAR-3 ovarian it was 36.7%; with HS 578T breast, 20.4%. Besides, the growth in the assay on NCI/ADR-RES ovarian was 32.8%.

`CC(C)c1ccc(C(=O)OC2CCCC2)cc1`: the growth in the assay with SK-MEL-2 melanoma was 105%; in the assay with EKVX NSCLC, 92.6%; with SN12C renal, 97.5%; in the assay on UO-31 renal, 99.6%; in the assay with ACHN renal, 99.5%; in the assay with CAKI-1 renal, 98.8%. Moreover, the growth in the assay with A498 renal was 117%; with CCRF-CEM leukemia, 89.8%; in the assay on MOLT-4 leukemia it was 110%; in the assay on SR leukemia, 105%; in the assay on RPMI-8226 leukemia, 98.3%; in the assay on OVCAR-8 ovarian, 113%. Also, the growth is 101% in the assay on OVCAR-5 ovarian; 106% in the assay on OVCAR-4 ovarian; 107% in the assay on SK-OV-3 ovarian; 103% in the assay with IGROV1 ovarian; 99.3% in the assay on OVCAR-3 ovarian; 101% with HS 578T breast. Moreover, the growth with NCI/ADR-RES ovarian was 99.9%.

As to `CC(C)(C)c1ccc(CCO)cc1`, the growth was 92.3% in the assay on SK-MEL-2 melanoma; 89.6% in the assay on EKVX NSCLC; 91.8% with SN12C renal; 78.8% in the assay with UO-31 renal; 93.7% in the assay on TK-10 renal; 107% with ACHN renal. For the same molecule, the growth in the assay on A498 renal is 118%; in the assay on CCRF-CEM leukemia it was 87.2%; with MOLT-4 leukemia it was 99.1%; in the assay with RPMI-8226 leukemia it was 112%; in the assay on OVCAR-8 ovarian, 95.8%; in the assay on OVCAR-5 ovarian, 91.4%. Also, the growth in the assay on OVCAR-4 ovarian is 99.4%; with SK-OV-3 ovarian, 100%; with OVCAR-3 ovarian, 116%; in the assay with HS 578T breast, 135%; in the assay with NCI/ADR-RES ovarian, 101%.

For `CCC(C)C1NC(=O)C(NC(=O)c2c3nc4c(C(=O)NC5C(=O)NC(C(C)CC)C(=O)N6CCCC6C(=O)N(C)CC(=O)N(C)C(C(C)C)C(=O)OC5C)ccc(C)c4oc-3c(C)c(=O)c2N)C(C)OC(=O)C(C(C)C)N(C)C(=O)CN(C)C(=O)C2CCCN2C1=O` (stereo unspecified) (I: TIP[Sar][NMeV] / II: TIP[Sar][NMeV]; ester I:1-I:C, II:1-II:C; linker I:N-II:N via Actinocin(1to9); configuration not given here), the growth in the assay with SK-MEL-2 melanoma is -43.2% (active); with EKVX NSCLC it was 8.25% (active); in the assay with SN12C renal, 15.4%; in the assay on UO-31 renal, -15.6% (active); in the assay on TK-10 renal, 3.49% (active); in the assay on ACHN renal it was -4.88% (active). Moreover, the growth in the assay with CAKI-1 renal was -13.1% (active); in the assay on CCRF-CEM leukemia, -5.99% (active); in the assay with MOLT-4 leukemia it was -0.501% (active); in the assay with SR leukemia it was 5.31% (active); in the assay with RPMI-8226 leukemia it was -18.8% (active); with OVCAR-5 ovarian it was -76.6% (active). Moreover, the growth in the assay on OVCAR-4 ovarian is -1.07% (active); with SK-OV-3 ovarian, 18.2%; in the assay with IGROV1 ovarian, -32.4% (active); in the assay with OVCAR-3 ovarian, 1.47% (active).

Turning to `COC(=O)c1nc(=S)[nH]c(C(=O)OC)c1C(=O)c1ccc(Cl)c(Cl)c1`, the growth in the assay with SK-MEL-2 melanoma was 107%; in the assay on EKVX NSCLC, 100%; with SN12C renal, 102%; in the assay with UO-31 renal, 87%; in the assay with TK-10 renal it was 106%; with CAKI-1 renal it was 94.6%. Also, the growth with A498 renal was 130%; in the assay on SR leukemia, 115%; in the assay with RPMI-8226 leukemia, 105%; with OVCAR-8 ovarian, 111%; with OVCAR-5 ovarian, 118%; in the assay on OVCAR-4 ovarian it was 104%. For the same molecule, the growth in the assay with SK-OV-3 ovarian was 107%; in the assay on IGROV1 ovarian, 112%; in the assay on OVCAR-3 ovarian, 122%; in the assay on HS 578T breast, 102%; in the assay with NCI/ADR-RES ovarian, 110%.

Consider `S=c1[nH]c2cc(Cl)ccc2s1`, for which the growth in the assay on SK-MEL-2 melanoma is 100%; in the assay with EKVX NSCLC it was 102%; in the assay with SN12C renal, 96.6%; in the assay on UO-31 renal, 66%; with TK-10 renal it was 97.6%; with CAKI-1 renal, 92.3%. In addition, the growth in the assay on A498 renal is 132%; in the assay with CCRF-CEM leukemia, -43.5% (active); in the assay with SR leukemia, 106%; in the assay on OVCAR-8 ovarian, 103%; with OVCAR-5 ovarian, 98.6%; in the assay with OVCAR-4 ovarian it was 106%. The growth in the assay with SK-OV-3 ovarian was 102%; in the assay on IGROV1 ovarian, 105%; in the assay with OVCAR-3 ovarian it was 102%; with NCI/ADR-RES ovarian, 105%.

Consider `CCCCCCCCC(C)C(=O)N1CCCC1C(=O)N1C(CC(=O)CC)CC(C)CC1C(=O)NC(C)C(=O)NC(C)(C)C(=O)NC(C)(C)C(=O)NC(C(=O)NC(C)C(=O)NC(C)(C)C(=O)NC(C)(C)C(=O)NC(C)CN(C)CCO)C(C)CC` (stereo unspecified) (X4-P[X5]A[Aib][Aib]IA[Aib][Aib]-X6; configuration not given here), for which the growth in the assay on SK-MEL-2 melanoma is -34% (active); in the assay on EKVX NSCLC, -25.3% (active); with SN12C renal it was -78.5% (active); with UO-31 renal, -48.1% (active); in the assay on TK-10 renal, -50.5% (active); in the assay on CAKI-1 renal, 7.86% (active). Also, the growth was -33.3% (active) with CCRF-CEM leukemia; -40.9% (active) with MOLT-4 leukemia; -44.2% (active) in the assay with SR leukemia; -42.5% (active) in the assay on RPMI-8226 leukemia; -82.2% (active) in the assay with OVCAR-5 ovarian; -12.9% (active) in the assay on OVCAR-4 ovarian. Also, the growth in the assay with SK-OV-3 ovarian was -23.8% (active); in the assay with IGROV1 ovarian, -60.3% (active); in the assay with OVCAR-3 ovarian it was -54.6% (active); in the assay on NCI/ADR-RES ovarian, -36.9% (active).

On to `C[C@@]1(CO)[C@H](O)CC[C@@]2(C)[C@H]1CC[C@H]1C[C@@H]3C[C@@]12CC[C@@]3(O)COC(=O)CN`, for which the growth is 102% in the assay with SK-MEL-2 melanoma; 74.2% with EKVX NSCLC; 61.6% in the assay on SN12C renal; 22.7% in the assay with UO-31 renal; 85.3% with TK-10 renal; 14.6% with ACHN renal. Also, the growth with CAKI-1 renal was 17%; in the assay with CCRF-CEM leukemia, 32.8%; with MOLT-4 leukemia, 28.2%; with SR leukemia, 18.9%; in the assay with RPMI-8226 leukemia, 43%; in the assay with OVCAR-5 ovarian, 24.7%. Also, the growth with OVCAR-4 ovarian was 87.9%; in the assay on SK-OV-3 ovarian, 74.8%; in the assay with IGROV1 ovarian, 33.5%; in the assay on OVCAR-3 ovarian, 70.9%; with NCI/ADR-RES ovarian, 11.1%.

Regarding `O=C(Nc1ccc(Cl)c(Cl)c1)Nc1ccccc1O`, the growth in the assay with SK-MEL-2 melanoma was 77%; in the assay on EKVX NSCLC it was 80.4%; in the assay with SN12C renal, 76.4%; in the assay with UO-31 renal, 55.8%; in the assay with TK-10 renal, 116%; in the assay on ACHN renal, 76.5%. Also, the growth is 106% in the assay on A498 renal; 37.1% in the assay on CCRF-CEM leukemia; 61.1% in the assay with MOLT-4 leukemia; 87% in the assay with SR leukemia; 18.8% in the assay on RPMI-8226 leukemia; 67.1% with OVCAR-8 ovarian. For the same molecule, the growth is 98.7% with OVCAR-5 ovarian; 67.1% in the assay with OVCAR-4 ovarian; 89.2% in the assay on SK-OV-3 ovarian; 72.7% with IGROV1 ovarian; 79.6% in the assay with OVCAR-3 ovarian; 106% with HS 578T breast. Further, the growth with NCI/ADR-RES ovarian is 63.8%.
